Here are results for 14 molecules from PubChem BioAssay.

Active and inactive are the calls of the source.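 The calls were made as follows, unless noted: active = inhibition at or above 50% at 10 µM; inactive = inhibition below 50%.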

Experiment [1] is described as follows: inhibitors of TNFa-induced NFkB p65 translocation, primary screen, imaging, HUVEC, MLSMR starter and 10KST1 sets (AID 438;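 active = inhibition above 20% together with a positive visual image hit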;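 also: compound added about 3h40 before a 20 min TNFalpha stimulation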;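 as to inhibition: signal is the nuclear over cytoplasmic p65 intensity ratio per well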). The following applies: HUVEC TNFa-induced p65 nuclear translocation; cell count: measured here: nuclei count (cytotoxicity indicator), at 2.08 µM; inhibition: at 2 µM, stronger effect = higher value, 0% TNFa-plus-vehicle, 100% no-TNFa wells.
A short description of experiment [2]: reduction of polyQ htt aggregates in cells – imaging, exon1htt(103Q)mCFP cells, high-content imaging, primary screen (AID 483;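 active = visual image review flags a hit and inhibition of aggregation exceeds 20%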;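 also: compound exposure lasted 3 days before fixation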;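 as to nuclei count: percent of the per-plate median nuclei count of sample wells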). The following applies: exon1htt(103Q)mCFP cell line, aggregate imaging, at 2 µM; inhibition of aggregation: stronger effect = higher value; nuclei count: measured here: cell count, toxicity.
Experiment [3] can be described thus: endothelial E-selectin expression blockers – imaging, HUVEC, immunofluorescence, MLSMR starter and 10KST1 sets, primary screen (AID 487;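 active = visually confirmed hit in the image check and inhibition above 20%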;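 as to inhibition: signal is fraction of cell area covered by stained E-selectin grains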;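 as to nuclei count: 100% = median nuclei count of all wells on the same plate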). The following applies: HUVEC TNFalpha-induced E-selectin immunofluorescence imaging, at 2 µM; inhibition: stronger effect = higher value; nuclei count: measured here: cell number, toxicity.
Experiment [4] addresses Voltage-gated potassium channel subunit beta-2 (Rattus norvegicus) (UniProt P62483). The experiment can be described thus: inhibitors of rat Kvbeta2 reductase activity – biochemical, NADPH fluorescence, primary screen (AID 622;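 active = fluorescence slope higher than the sample average by over 3 SD, cut at about -0.22 in these data, passing the limit was not always enough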;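 also: slope of raw intensity against log time taken from 70 to 1610 s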). The following applies: recombinant KvBeta, 4-cyanobenzaldehyde reduction, at 10 µM, stronger effect = higher value.
For experiment [5] the target is unchanged. The experiment can be described thus: enhancers of rat Kvbeta2 NADPH turnover – biochemical, NADPH fluorescence, primary screen (AID 623;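 active = NADPH fluorescence slope more negative than the mean of all samples by about 3 SD, 99.7% confidence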;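 also: fluorescence intensity change per second fitted from 20 to 320 s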). The following applies: Recombinant KvBeta, NADPH fluorescence decrease slope, 10 min; at 10 µM; stronger effect = lower value.
Experiment [6] has as its target Alpha-2C adrenergic receptor (Homo sapiens) (UniProt P18825). The experiment can be described thus: compounds altering alpha2C-coupled GIRK flux – cell-based, HEK293 alpha2C/GIRK1/2, thallium flux, primary screen (AID 624;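 active = fluorescence slope after compound addition differing from the mean of all screened samples at 99.7% confidence, in either direction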;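 also: slope of fluorescence ratio to pre-addition baseline per second over 15 to 24 s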). The following applies: thallium flux BTC fluorescence, at 10 µM, actives lie on both sides.
Experiment [7] in a line: blockers of RIG-like receptor reporter activation – cell-based, Sendai virus stimulus, luciferase, 10K MLSCN set, TLR/RLR signaling modifier project, primary screen (AID 602276).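 Also: firefly luciferase from ISG56 promoter only with Renilla not read in this screen; 0% = Sendai virus plus DMSO and 100% = medium plus DMSO without virus.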 The following applies: HEK293 RL24 IRF3 luciferase reporter, at 10 µM, stronger effect = higher value. A general note: A reporter such as luciferase makes a cellular process visible.
Experiment [8] in a line: TLR3 IRF3 reporter activation blockers – cell-based, poly I:C stimulus, luciferase, 10K MLSCN set, primary screen (AID 602277;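 active = inhibition of the reporter signal at or above 50%; inactive = inhibition below 50%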). The following applies: HEK293-TLR3 RL24 IRF3 luciferase reporter, at 10 µM, stronger effect = higher value.

Chain of Voltage-gated potassium channel subunit beta-2 (Rattus norvegicus) (P62483 whole entry, looked up): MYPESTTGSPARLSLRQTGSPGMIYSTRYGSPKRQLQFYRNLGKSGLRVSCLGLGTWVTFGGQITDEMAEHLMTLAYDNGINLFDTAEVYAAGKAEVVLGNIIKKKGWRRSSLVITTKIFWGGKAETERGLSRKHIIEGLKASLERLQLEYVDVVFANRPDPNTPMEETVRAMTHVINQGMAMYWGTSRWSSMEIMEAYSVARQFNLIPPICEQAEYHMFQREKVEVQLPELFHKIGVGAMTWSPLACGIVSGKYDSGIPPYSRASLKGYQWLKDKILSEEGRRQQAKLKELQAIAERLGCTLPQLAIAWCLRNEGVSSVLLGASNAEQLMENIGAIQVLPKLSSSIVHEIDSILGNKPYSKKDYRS
Chain of Alpha-2C adrenergic receptor (Homo sapiens) (P18825 whole entry, looked up): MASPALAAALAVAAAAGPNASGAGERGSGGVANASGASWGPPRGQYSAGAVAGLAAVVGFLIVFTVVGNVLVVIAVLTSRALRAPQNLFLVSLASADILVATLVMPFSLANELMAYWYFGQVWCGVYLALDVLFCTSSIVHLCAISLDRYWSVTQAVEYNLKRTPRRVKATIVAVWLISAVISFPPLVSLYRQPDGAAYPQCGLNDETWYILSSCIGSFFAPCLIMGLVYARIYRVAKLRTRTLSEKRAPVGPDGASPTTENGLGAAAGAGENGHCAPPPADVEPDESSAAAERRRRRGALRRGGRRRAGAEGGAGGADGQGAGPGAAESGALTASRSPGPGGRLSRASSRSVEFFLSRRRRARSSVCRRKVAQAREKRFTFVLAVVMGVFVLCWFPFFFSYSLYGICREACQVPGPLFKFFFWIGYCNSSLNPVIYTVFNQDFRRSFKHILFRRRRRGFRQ

One may read the inhibition as the change of the read-out against control, counted positive when it falls. Turning to `CC(C)CCNC(=O)C(C)N(Cc1ccc(F)cc1)C(=O)c1ccc(CN2CCCCC2)o1` (centres undefined), the cell count in experiment [1] was 327. Moreover, the inhibition in experiment [1] was -11.2% (inactive); in experiment [3], 2.1% (inactive); in experiment [7], 7.35% (inactive); in experiment [8] it was 14% (inactive). For the same molecule, the inhibition of aggregation in experiment [2] is 28.1% (active). Further, the nuclei count in experiment [2] amounted to 75.3%; in experiment [3] it was 106%. The fluorescence slope in experiment [4] is -0.284 (inactive). In experiment [5], the NADPH fluorescence slope is -6e-05 (inactive). In experiment [6], the slope was 0.00436 (inactive).
Regarding `COC(=O)c1ccccc1NC(=O)C1CC(=O)N(c2ccccc2)C1` (centres undefined), the cell count in experiment [1] worked out at 576. The inhibition in experiment [1] was -5.8% (inactive); in experiment [3], -18.1% (inactive); in experiment [7], 10.2% (inactive); in experiment [8] it was 6.98% (inactive). Besides, the inhibition of aggregation in experiment [2] was 13.9% (inactive). Further, the nuclei count in experiment [2] stood at 99.5%; in experiment [3] it was 106%. The fluorescence slope in experiment [4] is -0.496 (inactive). Further, the NADPH fluorescence slope in experiment [5] is -5.9e-05 (inactive). In addition, in experiment [6], the slope was 0.00531 (inactive).
For the molecule `CCCCCn1c(CCNC(=O)CCC)nc2ccccc21`, the cell count in experiment [1] turned out to be 635. Moreover, the inhibition in experiment [1] is 3.4% (inactive); in experiment [3], -30.5% (inactive); in experiment [7], 10.2% (inactive); in experiment [8], 40.2% (inactive). In experiment [2], the inhibition of aggregation is -4.9% (inactive). Besides, the nuclei count in experiment [2] is 55%; in experiment [3], 104%. The fluorescence slope in experiment [4] is -0.552 (inactive). Moreover, the NADPH fluorescence slope in experiment [5] is -4.5e-05 (inactive). For the same molecule, in experiment [6], the slope was 0.00652 (inactive).
As for `CCCn1c(=NC(C)=O)c(C#N)cc2c(=O)n3cccc(C)c3nc21`, the cell count in experiment [1] was found to be 462. For the same molecule, the inhibition is -0.9% (inactive) in experiment [1], -35.4% (inactive) in experiment [3], -11.4% (inactive) in experiment [7] and 1.19% (inactive) in experiment [8]. In experiment [2], the inhibition of aggregation was 0.6% (inactive). Also, the figures for the nuclei count in experiment [2] and in experiment [3] were 99.9% and 131%, respectively. Moreover, in experiment [4], the fluorescence slope was -0.0531 (inactive). In experiment [5], the NADPH fluorescence slope is -1e-05 (inactive). Moreover, the slope in experiment [6] is 0.0086 (inactive).
`COc1ccc(NC(=O)Nc2ccc(C)cc2OC(F)F)cc1OC`: the cell count in experiment [1] is 335. Further, the inhibition is -6.5% (inactive) in experiment [1], -38.2% (inactive) in experiment [3], 1.59% (inactive) in experiment [7] and -6.11% (inactive) in experiment [8]. Besides, the inhibition of aggregation in experiment [2] is 6.2% (inactive). The nuclei count came out at 91.2% in experiment [2] and 94.2% in experiment [3]. Also, in experiment [4], the fluorescence slope is -0.422 (inactive). In experiment [5], the NADPH fluorescence slope was -5.1e-05 (inactive). Further, the slope in experiment [6] was 0.00406 (inactive).
On to `O=S(=O)(c1ccc(Oc2ccc(-c3nnco3)cc2)nc1)N1CCC(Cc2ccccc2)CC1`, for which, in experiment [1], the cell count amounted to 396. The inhibition in experiment [1] was -10.6% (inactive); in experiment [3], -1% (inactive); in experiment [7], 1.05% (inactive); in experiment [8], 5.84% (inactive). For the same molecule, the inhibition of aggregation in experiment [2] was -26.7% (inactive). Moreover, the nuclei count in experiment [2] was determined as 102%; in experiment [3] it was 108%. In addition, the fluorescence slope in experiment [4] was -0.508 (inactive). Further, the NADPH fluorescence slope in experiment [5] is -5e-05 (inactive). In addition, the slope in experiment [6] is 0.00554 (inactive).
In the case of `Cc1cc(C)nc(N(C#N)CC(=O)N2CCC(C(N)=O)CC2)n1`, in experiment [1], the cell count is 553. Besides, the inhibition in experiment [1] is -16.4% (inactive); in experiment [3], 21.6% (inactive); in experiment [7], 14.2% (inactive); in experiment [8], 13.3% (inactive). In addition, the inhibition of aggregation in experiment [2] was 12.3% (inactive). For the same molecule, the nuclei count stood at 98.2% in experiment [2] and 98.4% in experiment [3]. Moreover, the fluorescence slope in experiment [4] is -0.489 (inactive). Further, the NADPH fluorescence slope in experiment [5] is 1.8e-05 (inactive). For the same molecule, the slope in experiment [6] is 0.00455 (inactive).
On to `COc1ccc(S(=O)(=O)N2CCCC(C(=O)N3CCCCCC3)C2)cc1` (centres undefined), for which, in experiment [1], the cell count was 404. The inhibition in experiment [1] is -5.2% (inactive); in experiment [3] it was -8.6% (inactive); in experiment [7] it was 12% (inactive); in experiment [8], 10.4% (inactive). Also, in experiment [2], the inhibition of aggregation was -0.4% (inactive). The nuclei count is 106% in experiment [2] and 105% in experiment [3]. In experiment [4], the fluorescence slope is -0.403 (inactive). Moreover, the NADPH fluorescence slope in experiment [5] was -5e-05 (inactive). Moreover, the slope in experiment [6] is 0.00316 (inactive).
`COc1ccc(-n2c(Cc3cccn3C)nnc2SCC(N)=O)cc1`: the cell count in experiment [1] worked out at 531. The inhibition was -4.4% (inactive) in experiment [1], 1.4% (inactive) in experiment [3], 17.9% (inactive) in experiment [7] and 27.2% (inactive) in experiment [8]. Further, in experiment [2], the inhibition of aggregation is 6.6% (inactive). Further, the values for the nuclei count in experiment [2] and in experiment [3] were 63.8% and 99.3%, respectively. In addition, the fluorescence slope in experiment [4] was -0.59 (inactive). Moreover, the NADPH fluorescence slope in experiment [5] is -3.3e-05 (inactive). The slope in experiment [6] is 0.00644 (inactive).
Regarding `CC(NC(=O)C1CC1)C(c1cccs1)N1CCN(c2ccccc2)CC1` (centres undefined), the cell count in experiment [1] was 884. Also, the inhibition in experiment [1] was 4.2% (inactive); in experiment [3], -17.3% (inactive); in experiment [7] it was 6.3% (inactive); in experiment [8] it was 23.6% (inactive). For the same molecule, in experiment [2], the inhibition of aggregation is -7.2% (inactive). Also, the nuclei count in experiment [2] is 100%; in experiment [3] it was 116%. The fluorescence slope in experiment [4] was -0.495 (inactive). Further, the NADPH fluorescence slope in experiment [5] was -3e-05 (inactive). For the same molecule, the slope in experiment [6] was 0.00607 (inactive).
For `Cc1ccc(-n2nc(C)c3cc(C(=O)O)sc32)cc1`, in experiment [1], the cell count was 369. In addition, the inhibition in experiment [1] is 6.3% (inactive); in experiment [3] it was -140% (inactive); in experiment [7], 12.6% (inactive); in experiment [8], 33.9% (inactive). Also, the inhibition of aggregation in experiment [2] was 11.1% (inactive). In addition, the nuclei count in experiment [2] was determined as 90.3%; in experiment [3], 97.4%. Besides, the fluorescence slope in experiment [4] was -0.191 (inactive). In experiment [5], the NADPH fluorescence slope was -5e-05 (inactive). Besides, the slope in experiment [6] was 0.00582 (inactive).
In the case of `CCOC(=O)c1[nH]c(=O)c2ccccc2c1O`, the cell count in experiment [1] stood at 367. For the same molecule, the inhibition in experiment [1] was -3.9% (inactive); in experiment [3], -0.2% (inactive); in experiment [7], -11.9% (inactive); in experiment [8], -8.42% (inactive). Further, in experiment [2], the inhibition of aggregation is 2.9% (inactive). The nuclei count in experiment [2] came out at 96.9%; in experiment [3] it was 116%. Moreover, the fluorescence slope in experiment [4] is -0.512 (inactive). In experiment [5], the NADPH fluorescence slope was -1.7e-05 (inactive). In experiment [6], the slope was 0.00472 (inactive).
Regarding `O=S(=O)(c1cccc(-c2nnco2)c1)N1CCCC1`, in experiment [1], the cell count is 453. Also, the inhibition is 0.5% (inactive) in experiment [1], 0.2% (inactive) in experiment [3], 8.27% (inactive) in experiment [7] and 13.9% (inactive) in experiment [8]. Moreover, in experiment [2], the inhibition of aggregation is -4.5% (inactive). The nuclei count in experiment [2] came to 95.9%; in experiment [3] it was 108%. The fluorescence slope in experiment [4] is -0.519 (inactive). Further, the NADPH fluorescence slope in experiment [5] was -4.3e-05 (inactive). In experiment [6], the slope was 0.00457 (inactive).
Consider `CCN1CCN(C(=O)C2CC(c3ccc(F)cc3)=NO2)CC1` (centres undefined), for which the cell count in experiment [1] came to 538. The inhibition was 1.5% (inactive) in experiment [1], 1.4% (inactive) in experiment [3], -8.44% (inactive) in experiment [7] and 20.7% (inactive) in experiment [8]. Further, the inhibition of aggregation in experiment [2] is 3% (inactive). Besides, the results for the nuclei count in experiment [2] and in experiment [3] were 102% and 108%, respectively. In experiment [4], the fluorescence slope is -0.621 (inactive). Further, in experiment [5], the NADPH fluorescence slope is -4e-05 (inactive). Further, the slope in experiment [6] is 0.00735 (inactive).
